Assay [1] is described as follows: qHTS assay to test for compound auto fluorescence at 535 nm (green) in HEK293 cells (AID 720680). Also: potency is read from the fitted curve at half-maximal effect.
Assay [2] is described as follows: qHTS assay to test for compound auto fluorescence at 460 nm (blue) in HEK293 cell free culture (AID 720681). In outline:
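Blue fluorescence (Ex 405/Em 460 nm, triamterene-equivalent) was read immediately after pin transfer of compound or DMSO into medium (DMEM, 10% FBS) without cells.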

Assay [3] can be described thus: qHTS assay to test for compound auto fluorescence at 535 nm (green) in HEK293 cell free culture (AID 720682). Also: potency is read from the fitted curve at half-maximal effect. The procedure, abridged: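 Measurement is a direct plate read of green fluorescence (485 nm in, 535 nm out) after compound addition to serum-supplemented DMEM lacking cells, with fluorescein used to express intensities.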
Assay [4] is described as follows: qHTS assay to test for compound auto fluorescence at 460 nm (blue) in HepG2 cell free culture (AID 720685). The procedure, abridged: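 Compound (23 nL) or DMSO pinned into cell-free MEM with 10% FBS; blue fluorescence read at 405/460 nm excitation/emission, expressed as auto-fluorescence equivalency to triamterene.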
The nature of assay [5]: qHTS assay to test for compound auto fluorescence at 535 nm (green) in HepG2 cell free culture (AID 720686). Also: potency is read from the fitted curve at half-maximal effect.
Assay [6] can be described thus: qHTS assay to test for compound auto fluorescence at 460 nm (blue) in HepG2 cells (AID 720687). In outline:
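Blue-channel autofluorescence (Ex/Em 405/460 nm, triamterene-equivalent) was measured after 1 hr compound exposure at 37 C, 5% CO2. Cells were HepG2, plated overnight at 37 C in MEM plus 10% FBS.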

The target of assay [7] is Glucocorticoid receptor (Homo sapiens) (UniProt P04150). In words: qHTS assay to identify small molecule agonists of the glucocorticoid receptor (GR) signaling pathway (AID 720691; active = well fitted activation curve with a large enough effect in the signal ratio in the repeat runs, not every such curve was filed as active; the % refers to the signal ratio). To be noted: GR-bla HeLa, beta-lactamase reporter ratio, 18 h; activation: at 62.4 µM (top of the series). The procedure, abridged:
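GR-bla HeLa cells (beta-lactamase reporter under glucocorticoid response element) were plated 4 h at 37 C/5% CO2, given compounds in DMSO, and incubated 18 h at 37 C. LiveBLAzer B/G FRET substrate was added for 2 h at room temperature, then fluorescence intensity read.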

The target is the same in assay [8]. Kind of assay: qHTS assay to identify small molecule antagonists of the glucocorticoid receptor (GR) signaling pathway (AID 720692; active = well fitted inhibition curve with a large enough effect in the signal ratio in the repeat runs, not every such curve was filed as active; the % refers to the signal ratio; also: potency is read from the fitted curve at half-maximal effect). The procedure, abridged: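 GR-bla HeLa cells (beta-lactamase reporter under glucocorticoid response element) were pre-plated 4 h at 37 C, treated with compounds plus 5 nM dexamethasone (final) for 18 h, then read by LiveBLAzer B/G FRET fluorescence after 2 h.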

Assay [9] can be described thus: qHTS assay to test for compound auto fluorescence at 590 nm (red) in HepG2 cell free culture (AID 720684). In outline:
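Plate contents were MEM with 10% FBS plus test compound or DMSO, no cells. Fluorescence was recorded with 540 nm excitation and 590 nm emission.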

Assay [10] can be described thus: qHTS assay to test for compound auto fluorescence at 590 nm (red) in HEK293 cell free culture (AID 720683). The procedure, abridged: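 Red-channel autofluorescence of compounds in culture medium (DMEM, 10% FBS), no cells, measured at 540/590 nm. Rose Bengal sodium is the reference fluorophore for equivalence.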

Inconclusive results are not listed. Active and inactive are the calls of the source. Unless noted, calls follow the shape of the dose curve; as a rule, active = well fitted curve in the direction sought with a large enough effect in the repeat runs; inconclusive = weak or mixed curves; inactive = flat fitted curve, though single readings scatter.
Tags tell the direction and shape of the fitted curve or compound fluorescence and quenching.

Chain of Glucocorticoid receptor (Homo sapiens) (P04150 whole entry, looked up): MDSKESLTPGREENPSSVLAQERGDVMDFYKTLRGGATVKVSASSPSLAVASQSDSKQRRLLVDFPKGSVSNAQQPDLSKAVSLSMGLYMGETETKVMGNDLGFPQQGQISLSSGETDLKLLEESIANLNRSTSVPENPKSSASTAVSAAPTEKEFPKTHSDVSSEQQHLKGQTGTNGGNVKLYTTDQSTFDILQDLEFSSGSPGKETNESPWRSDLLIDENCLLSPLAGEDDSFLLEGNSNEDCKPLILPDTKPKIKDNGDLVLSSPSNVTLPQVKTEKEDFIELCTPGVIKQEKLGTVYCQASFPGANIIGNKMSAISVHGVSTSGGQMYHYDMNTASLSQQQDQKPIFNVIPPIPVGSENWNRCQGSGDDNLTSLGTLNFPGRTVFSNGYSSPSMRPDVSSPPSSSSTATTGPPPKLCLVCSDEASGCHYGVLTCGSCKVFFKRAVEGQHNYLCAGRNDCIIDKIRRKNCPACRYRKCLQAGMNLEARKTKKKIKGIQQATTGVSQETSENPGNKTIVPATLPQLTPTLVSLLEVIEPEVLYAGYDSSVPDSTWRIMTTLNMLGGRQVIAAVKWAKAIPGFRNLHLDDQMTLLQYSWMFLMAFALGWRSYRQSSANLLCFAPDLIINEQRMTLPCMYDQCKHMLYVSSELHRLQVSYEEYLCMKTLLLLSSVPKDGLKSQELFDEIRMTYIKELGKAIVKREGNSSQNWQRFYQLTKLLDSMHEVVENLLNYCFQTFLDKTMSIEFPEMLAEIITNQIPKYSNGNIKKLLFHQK

Turning to `Cc1cc(/C=C/c2ccc3cc(N(C)C)ccc3[n+]2C)c(C)n1-c1ccccc1`, the Potency result in [1], in assay [2], in assay [3], in [5] and in assay [7] was “inactive” each time. Also, the outcome in [4] and in assay [6] was inactive.
For `CCCCc1cc2c(=O)c(C(=O)OC)c[nH]c2cc1OCc1ccccc1`, the Potency result in [1], in [2], in assay [3], in assay [5], in [7] and in assay [8] was “inactive” each time. The call in [4] and in assay [6] was inactive.
Regarding `CN(C)c1ccc(C(=C2C=CC(=[N+](C)C)C=C2)c2c(O)c(S(=O)(=O)[O-])cc3cc(S(=O)(=O)O)ccc23)cc1`, the Potency entry in [1], in assay [2], in assay [3], in [9], in assay [5] and in assay [8] was “inactive” in each case. For the same compound, the compound was called inactive in assay [4] and in assay [6].
For the compound `CC(C)(C)NC(=O)[C@H]1CC[C@H]2[C@@H]3CC=C4C=C(C(=O)O)CC[C@]4(C)[C@H]3CC[C@]12C`, the Potency entry in assay [1], in assay [2], in assay [3], in assay [9], in assay [5] and in assay [7] was “inactive” in each case. In addition, the call in [4] and in assay [6] was inactive.
In the case of `[O]=[Bi][O][Bi]=[O]`, the Potency result in assay [1], in [2], in [3], in [9], in assay [5] and in assay [7] was “inactive” in each case. The compound was classed as inactive in assay [4] and in [6].
In the case of `CO[C@H]1C[C@H](O[C@@H]2/C(C)=C/C[C@@H]3C[C@@H](C[C@]4(CC[C@H](C)[C@@H](C5CCCCC5)O4)O3)OC(=O)[C@@H]3C=C(C)/C(=N/O)[C@H]4OC/C(=C\C=C\[C@@H]2C)[C@]43O)O[C@@H](C)[C@@H]1O`, the Potency entry in assay [1], in assay [2], in assay [3], in assay [9], in [5] and in [7] was “inactive” in each case. Besides, the Potency result in assay [8] was “inactive”. The compound was called inactive in assay [4] and in assay [6].
On to `CC(C)[C@H](N)C(=O)OCC(CO)OCn1cnc2c(=O)[nH]c(N)nc21` (some centres undefined), for which the Potency entry in [1], in assay [2], in assay [3], in assay [9], in assay [5] and in assay [7] was “inactive” in each case. The Potency entry in assay [8] is “inactive”. For the same compound, the call in assay [4] and in assay [6] was inactive.
In the case of `CC(C)(C)NCC(O)CSc1nc(-c2ccc(C(N)=O)s2)cs1` (centres undefined), the Potency result in assay [1], in assay [2], in [3], in assay [9], in assay [5] and in assay [7] was “inactive” in each case. In addition, the Potency result in assay [8] is “inactive”. Also, the result in assay [4] and in [6] was inactive.
In the case of `O=C(O)CN(CC(=O)O)CC1=CC2C(=CC1=O)Oc1cc(O)c(CN(CC(=O)O)CC(=O)O)cc1C21OC(=O)c2ccccc21` (centres undefined), the Potency in assay [1], in assay [3] and in assay [5] was 11.2 µM [fluorescent] (active) each time. Moreover, the Potency entry in assay [2] was “inactive”. Besides, the compound was classed as inactive in assay [4] and in assay [6].
`CCOC(=O)[C@H](CCc1ccccc1)N[C@@H](C)C(=O)N1CC2(C[C@H]1C(=O)O)SCCS2`: the Potency entry in assay [1], in assay [2], in [3], in [9], in [5] and in [7] was “inactive” throughout. Also, the Potency result in assay [8] is “inactive”. In addition, the call in [4] was inactive.
In the case of `CCCCC(=O)O[C@H]1CC[C@H]2[C@@H]3CCc4cc(O)ccc4[C@H]3CC[C@]12C`, the Potency entry in assay [1], in [2], in assay [3], in [9], in assay [5] and in [7] was “inactive” each time. For the same compound, the compound was classed as inactive in assay [4] and in assay [6]. In addition, the Potency in assay [8] was 9.52 µM (active).
As for `CC[C@@H]1/C=C(\C)C[C@H](C)C[C@H](OC)[C@H]2O[C@@](O)(C(=O)C(=O)N3CCCC[C@H]3C(=O)O[C@H](/C(C)=C/[C@@H]3CC[C@@H](Cl)[C@H](OC)C3)[C@H](C)[C@@H](O)CC1=O)[C@H](C)C[C@@H]2OC`, the Potency entry in assay [1], in assay [2], in [3], in assay [9] and in assay [5] was “inactive” each time. Besides, the compound was classed as inactive in assay [4] and in [6].
As for `CCC(Oc1ccccc1)C(=O)N[C@@H]1C(=O)N2[C@@H]1SC(C)(C)[C@@H]2C(=O)O` (some centres undefined), the Potency result in assay [1], in assay [2], in [10], in assay [9] and in assay [5] was “inactive” in each case. In addition, the compound was classed as inactive in assay [4] and in [6].
`O=C1O[C@H]2[C@H](O)[C@@H]1OC(O)[C@H]2O` (some centres undefined): the Potency entry in assay [1], in assay [2], in assay [3], in assay [9], in [5] and in assay [7] was “inactive” in each case. For the same compound, in assay [8], the Potency result was “inactive”. The compound was called inactive in [4] and in [6].
Regarding `CCC(=O)OCC(=O)[C@@]1(OC(=O)CC)[C@H](C)C[C@H]2[C@@H]3CCC4=CC(=O)C=C[C@]4(C)[C@@]3(F)[C@@H](O)C[C@@]21C`, the Potency result in [1], in assay [2], in assay [10], in assay [9] and in assay [5] was “inactive” each time. Besides, the result in [4] and in [6] was inactive.
For `CC(C)(C)C(=O)OCOC(=O)[C@@H]1N2C(=O)[C@@H](N=CN3CCCCCC3)[C@H]2SC1(C)C`, the Potency result in [1], in [2], in [10], in assay [9] and in [5] was “inactive” throughout. Moreover, the call in [4] and in [6] was inactive.
Take `CC(=O)OC[C@H]1O[C@@H](O[C@H]2[C@H](O)[C@@H](OC(=O)c3ccccc3C(=O)O)[C@H](O)O[C@@H]2COC(C)=O)[C@H](O)[C@@H](OC(=O)c2ccccc2C(=O)O)[C@@H]1O`: the Potency entry in assay [1], in assay [2], in assay [3], in assay [5], in assay [7] and in [8] was “inactive” each time. For the same compound, the call in assay [4] and in assay [6] was inactive.
In the case of `CCCCCCCCCCCCCCCCCC(=O)OC[C@@H](O)[C@H]1OC[C@H](O)[C@H]1O`, the Potency result in assay [1], in assay [2], in assay [3], in assay [9], in [5] and in assay [7] was “inactive” throughout. In addition, the Potency result in assay [8] is “inactive”. For the same compound, the compound was called inactive in assay [4] and in assay [6].
Turning to `CN(C)CCOc1ccccc1Cc1ccccc1` (tested in a mixture with another compound), the Potency entry in assay [1], in [2], in assay [3] and in assay [9] was “inactive” throughout. The compound was classed as inactive in assay [4] and in [6].

These data come from PubChem BioAssay (Tox21).
